A short description of test [1]: qHTS of pediatric cancer cell lines to identify multiple opportunities for drug repurposing: Confirmatory screen for Rh41 cells (AID 1347123).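 Further: potency means the concentration at half of the fitted maximal effect; 48 h compound exposure; nearly all actives have a fitted effect of over 60% in size.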 The method, boiled down: (§1)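 Cells (500-1,000/well) rested 5 h, then received compounds for 48 h; metabolically active cells were measured by CellTiter-Glo luminescence. Final concentrations spanned up to 46 µM (MIPE, 11-point) or 0.59 nM-46 µM (NPC, 8-point) in primary screens, 11-point in follow-ups.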

The nature of test [2]: qHTS of pediatric cancer cell lines to identify multiple opportunities for drug repurposing: Confirmatory screen for Rh18 cells (AID 1347125). Further: nearly all actives have a fitted effect of over 55% in size. Further: potency means the concentration at half of the fitted maximal effect. The method, boiled down:
as §1

The nature of test [3]: qHTS of pediatric cancer cell lines to identify multiple opportunities for drug repurposing: Confirmatory screen for Rh30 cells (AID 1347126). Further: nearly all actives have a fitted effect of over 55% in size. Further: potency means the concentration at half of the fitted maximal effect. The method, boiled down: as §1
A short description of test [4]: qHTS of pediatric cancer cell lines to identify multiple opportunities for drug repurposing: Confirmatory screen for OHS-50 cells (AID 1347128).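 Further: compound exposure lasted 48 h at 37 degrees C; nearly all actives have a fitted effect of over 55% in size.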 Further: potency means the concentration at half of the fitted maximal effect. Put shortly:
as §1

The nature of test [5]: qHTS of pediatric cancer cell lines to identify multiple opportunities for drug repurposing: Confirmatory screen for SK-N-SH cells (AID 1347129).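 Further: cells exposed to compound for 48 h before viability read; nearly all actives have a fitted effect of over 60% in size.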 Further: potency means the concentration at half of the fitted maximal effect. The method, boiled down:
as §1

Test [6] deals with Zika virus NS2B-NS3 protease. As to the kind of experiment: Primary screen GU AMC qHTS for Zika virus inhibitors (AID 1347154). Further: nearly all actives have a fitted effect of over 70% in size. Put shortly:
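Fluorogenic AMC-substrate cleavage by noncovalent NS2B-NS3 protease complex (25 nM, pH 8.0 Tris buffer with Tween 20) followed for 15 minutes at room temperature (~20% conversion). Percent inhibition from ex340/em450 signal change, fitted by 4-parameter Hill equation.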

Test [7] can be described thus: qHTS of pediatric cancer cell lines to identify multiple opportunities for drug repurposing: Confirmatory screen for RD cells (AID 1347124).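 Further: cells exposed to compound for 48 h before viability readout; nearly all actives have a fitted effect of over 65% in size.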 Put shortly:
as §1

Test [8] addresses N-terminal Xaa-Pro-Lys N-methyltransferase 1 (Homo sapiens) (UniProt Q9BV86). The test can be described thus: qHTS Assay for Inhibitors of N-terminal methyltransferase 1 (NTMT1): LOPAC validation of the NTMT1 SAHH-coupled ThioGlo3 Assay (AID 1347143).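 Further: SAH from peptide methylation measured as thiol fluorescence via SAHH coupling and ThioGlo3; nearly all actives have a fitted effect of over 70% in size.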 Put shortly: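 Inhibition of NTMT1 methylation of peptide SPKRIA is followed by converting SAH with SAHH and labelling the released thiol with ThioGlo3. Plates are read at 340/450nm before and 30 min after reagent addition, both at room temperature.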

For test [9], the system named is Zika virus NS2B-NS3 protease (unlinked). As to the kind of experiment: Optimization of GU AMC qHTS for Zika virus inhibitors: Unlinked NS2B-NS3 protease assay (AID 1347151). Further: series mostly up to about 52 µM; nearly all actives have a fitted effect of over 80% in size. Put shortly:
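Percent inhibition is derived from the 15-min change in AMC fluorescence, normalized against no-inhibitor and no-enzyme controls, then fitted to a 4-parameter Hill curve. Aprotinin was the intraplate control.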

The subject of test [10] is Zika virus NS2B-NS3 protease (unlinked complex). As to the kind of experiment: Primary screen GU Rhodamine qHTS for Zika virus inhibitors: Unlinked NS2B-NS3 protease assay (AID 1347159). Further: nearly all actives have a fitted effect of over 60% in size. Put shortly: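 A qHTS format was used, with compound concentrations ranging up to 114 microM. Each compound was preincubated with 25 nM NS2B-NS3 protease, and the substrate was then added at 1.5 microM. Curves were fitted with a 4-parameter Hill model.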

The subject of test [11] is Zika virus NS2B-NS3 protease (linked construct). As to the kind of experiment: Primary screen NINDS Rhodamine qHTS for Zika virus inhibitors (AID 1347160). Further: nearly all actives have a fitted effect of over 55% in size. Put shortly:
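Kinetic fluorescence (Ex 480 nm, Em 540 nm) over 15 min with 1.5 microM Rhodamine110 peptide and 25 nM linked protease.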

The target in test [12] is Lysine-specific demethylase 5B (Homo sapiens) (UniProt Q9UGL1). As to the kind of experiment: Optimization screen for KDM5B Histone Demethylases FDH coupled qHTS against the LOPAC library (AID 1347166). Put shortly: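 KDM5BDeltaAP (200nM final) preincubated 10 min with compound, then 12.5uM H3K4Me3, 25uM a-ketoglutarate, ascorbate, Fe(II), NAD+ and FDH added; 50mM HEPES pH 7.5, 0.01% Tween-20. NADH fluorescence (340/450 nm) change over 30 min, room temperature.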

Records with an inconclusive call do not appear. Activity calls are given as the source filed them. The call rests on the fitted dose curve; in most records, active means well fitted curve in the direction sought with a large enough effect; inconclusive means small, poorly fitted or top-dose-only effect, or another doubt; inactive means no such curve, though single readings can be large; an effect the other way counts as inactive or inconclusive.

N-terminal Xaa-Pro-Lys N-methyltransferase 1 (Homo sapiens), sequence (Q9BV86 whole entry, looked up): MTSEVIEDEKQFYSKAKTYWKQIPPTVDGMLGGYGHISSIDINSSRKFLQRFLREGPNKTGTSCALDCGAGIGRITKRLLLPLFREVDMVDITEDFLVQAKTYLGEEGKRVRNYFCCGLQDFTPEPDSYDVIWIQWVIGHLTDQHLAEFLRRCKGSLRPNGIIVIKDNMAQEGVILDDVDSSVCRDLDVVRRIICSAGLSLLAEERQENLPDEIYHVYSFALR
Lysine-specific demethylase 5B (Homo sapiens), sequence (Q9UGL1 whole entry, looked up): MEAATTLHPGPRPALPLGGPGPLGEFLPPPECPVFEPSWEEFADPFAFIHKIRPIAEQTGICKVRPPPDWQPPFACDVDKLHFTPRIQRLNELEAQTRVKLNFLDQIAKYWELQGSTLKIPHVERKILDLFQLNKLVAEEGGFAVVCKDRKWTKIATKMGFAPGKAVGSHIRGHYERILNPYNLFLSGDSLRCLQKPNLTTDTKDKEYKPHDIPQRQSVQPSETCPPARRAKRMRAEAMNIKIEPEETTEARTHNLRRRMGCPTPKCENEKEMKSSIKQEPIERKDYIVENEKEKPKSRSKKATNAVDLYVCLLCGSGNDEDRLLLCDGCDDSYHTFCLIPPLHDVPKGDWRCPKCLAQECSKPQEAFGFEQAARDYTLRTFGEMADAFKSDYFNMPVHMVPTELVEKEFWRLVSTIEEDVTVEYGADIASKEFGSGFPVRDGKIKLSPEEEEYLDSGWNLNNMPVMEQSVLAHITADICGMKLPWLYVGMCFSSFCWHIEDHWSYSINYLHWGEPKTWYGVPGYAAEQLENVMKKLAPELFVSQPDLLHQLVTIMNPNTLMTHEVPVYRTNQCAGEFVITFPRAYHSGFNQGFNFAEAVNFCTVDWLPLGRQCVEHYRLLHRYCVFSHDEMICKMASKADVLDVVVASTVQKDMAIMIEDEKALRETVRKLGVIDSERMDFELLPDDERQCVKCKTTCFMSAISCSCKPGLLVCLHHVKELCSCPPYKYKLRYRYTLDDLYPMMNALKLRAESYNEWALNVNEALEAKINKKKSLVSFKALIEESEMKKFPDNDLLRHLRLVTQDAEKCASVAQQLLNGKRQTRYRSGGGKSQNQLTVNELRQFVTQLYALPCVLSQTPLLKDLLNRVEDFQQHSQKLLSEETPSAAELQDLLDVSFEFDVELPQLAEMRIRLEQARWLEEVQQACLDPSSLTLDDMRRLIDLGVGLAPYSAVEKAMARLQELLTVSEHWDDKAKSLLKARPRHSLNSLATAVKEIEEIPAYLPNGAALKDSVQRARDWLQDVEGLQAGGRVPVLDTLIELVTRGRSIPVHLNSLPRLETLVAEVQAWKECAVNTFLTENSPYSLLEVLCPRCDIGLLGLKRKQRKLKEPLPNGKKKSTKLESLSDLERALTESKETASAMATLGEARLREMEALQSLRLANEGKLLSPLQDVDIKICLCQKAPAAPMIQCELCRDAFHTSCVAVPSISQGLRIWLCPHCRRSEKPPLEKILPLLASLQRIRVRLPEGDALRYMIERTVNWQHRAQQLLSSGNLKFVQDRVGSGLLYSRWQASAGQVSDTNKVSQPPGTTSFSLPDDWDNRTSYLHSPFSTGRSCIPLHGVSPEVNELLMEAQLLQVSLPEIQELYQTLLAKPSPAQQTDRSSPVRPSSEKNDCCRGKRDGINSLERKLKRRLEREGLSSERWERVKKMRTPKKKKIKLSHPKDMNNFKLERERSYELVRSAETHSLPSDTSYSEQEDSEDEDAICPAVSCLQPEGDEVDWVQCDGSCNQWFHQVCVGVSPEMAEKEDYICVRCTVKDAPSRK

Consider `NS(=O)(=O)c1cccc2c1C(=O)c1cccc(O)c1C2=O`, for which the Potency in test [1] was 0.657 µM (active); in test [2], 2.33 µM (active); in test [3] it was 2.93 µM (active); in test [4] it was 2.93 µM (active); in [5] it was 2.09 µM (active). Also, the Potency entry in test [6] was “inactive”.
Take `CO[C@H]1C[C@@H]2CC[C@@H](C)[C@@](O)(O2)C(=O)C(=O)N2CCCC[C@@H]2C(=O)O[C@H]([C@H](C)C[C@@H]2CC[C@H](OP(C)(C)=O)[C@H](OC)C2)CC(=O)[C@H](C)C=C(C)[C@@H](O)[C@@H](OC)C(=O)[C@H](C)C[C@H](C)C=CC=CC=C1C`: the Potency is 4.65 µM (active) in test [1] and 18.5 µM (active) in test [3]. The Potency entry in test [2], in test [5] and in [6] was “inactive” in each case.
For the compound `NC1=N[C@@]2(c3cc(NC(=O)c4ccc(F)cn4)ccc3F)COC[C@@H]2CS1`, the Potency result in test [7], in test [2], in test [3], in [4], in test [5] and in [6] was “inactive” throughout.
On to `CN(C)CCC(c1ccccc1)c1ccccn1` (stereo unspecified), for which the Potency entry in test [8], in [9], in [6], in [10] and in [11] was “inactive” each time. Besides, in test [12], the outcome was inactive.
With `CC(=O)O[C@]1(C(C)=O)CC[C@H]2[C@@H]3C=C(Cl)C4=CC(=O)[C@@H]5C[C@@H]5[C@]4(C)[C@H]3CC[C@@]21C`, the Potency result in test [8], in [9], in [6], in test [10] and in test [11] was “inactive” throughout. In addition, the call in [12] was inactive.
Take `O=C(O)CCC1CCC(c2cc(F)ccc2F)(S(=O)(=O)c2ccc(Cl)cc2)CC1` (stereo unspecified): the Potency result in test [7] and in test [5] was “inactive” throughout. The Potency in [2] is 29.3 µM (active).
Regarding `O=C1NC(=O)C(c2ccccc2)(c2ccccc2)N1`, the Potency result in test [8], in [9] and in [6] was “inactive” each time. For the same compound, the outcome in [12] was inactive.
As for `CC[C@]1(O)C[C@@H]2CN(CCc3c([nH]c4ccccc34)[C@@](C(=O)OC)(c3cc4c(cc3OC)N(C=O)[C@@H]3C45CCN4CC=C[C@](CC)([C@H]45)[C@@H](OC(C)=O)[C@]3(O)C(=O)OC)C2)C1` (stereo partly specified), the Potency result in test [7], in test [2], in test [4], in [5] and in [6] was “inactive” each time.

For the origin of these results see PubChem BioAssay (NCATS).
